# The list is not random: actives were taken first. Their share in the collection is about 11%.
# VDR inhibitor = inhibitors of human vitamin D receptor; P11473; VDR-SRC2-3 peptide fluorescence polarization, 2 h; Potency, µM, for the others: max response, negative = inhibition, hits mostly inhibitors; 0.93% of 400,000 active; AID 504847; also: % is scaled to controls: 0 for no effect and ±100 for the full control effect
#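 The screen uses fluorescence polarization to detect compounds that interfere with recruitment of the SRC2-3 coactivator peptide to VDR; plates are read after 2 h at room temperature.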
# G9a inh = G9a (human) methyltransferase inhibition. Q96KQ7. G9a H3K9 monomethylation, AlphaScreen, 2 h. Potency, µM (titrated, usually from 102 µM), without a hit: at the top dose activity, negative = inhibition, actives largely listed as inhibitors. 8.8% of 350,000 active. AID 504332; also: % is scaled to controls: 0 for no effect and ±100 for the full control effect; nearly all actives have a fitted effect of over 75% in size
#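 AlphaScreen detection with an anti-monomethyl H3K9 antibody quantified product after a 2 h room-temperature reaction containing 500 nM biotinylated H3K9 peptide, 20 µM SAM and 20 nM enzyme, which had been preincubated 15 min with compound.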
# BAZ2B inh = BAZ2B (human) inhibition; Q9UIF8; AlphaScreen BAZ2B-H3K14Ac peptide displacement; Potency, µM (highest dose often 114 µM), inactives show top-dose activity change, negative = inhibition, most hits filed as inhibitors; 4.4% of 360,000 active; AID 504333; also: % is scaled to controls: 0 for no effect and ±100 for the full control effect; nearly all actives have a fitted effect of over 60% in size
#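 AlphaScreen displacement of biotin-H3(5-23)K14Ac peptide (50 nM final) from BAZ2B (50 nM final) in PBS pH 7.4, 0.01% Tween-20; complex preformed 30 min RT, then compounds (top 110 uM) 30 min RT, beads 20 min dark.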
# JMJD2A Tudor inh = blocks the human JMJD2A Tudor domain; O75164; AlphaScreen JMJD2A-Tudor / H3K4me3 peptide binding; Potency, µM (doses to about 114 µM), inactives show at the top dose activity change, negative = inhibition, usual class: inhibitors; 4.4% of 390,000 active; also: % is scaled to controls: 0 for no effect and ±100 for the full control effect; nearly all actives have a fitted effect of over 50% in size
# HP1b binding inh = HP1-beta chromodomain-methylated histone interaction inhibition. P83916. AlphaScreen HP1-beta / biotin-H3K9me3 peptide binding. Potency, µM (top dose mostly 114 µM), for inactives: at the top dose activity change, negative = inhibition, hits mostly inhibitors. 0.56% of 390,000 active; also: nearly all actives have a fitted effect of over 70% in size
#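 HP1-beta protein (50 nM final) preincubated 30 min at room temperature with biotinylated H3(1-18)K9me3 peptide (50 nM) in PBS pH 7.4, 0.01% Tween-20, then compound added for 30 min. AlphaScreen streptavidin donor/nickel chelate acceptor beads (10 ug/mL final), 30 min dark, luminescence read.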
# PLK1 PBD inh = PLK1 (human) polo-box domain binding inhibition | Plk1 PBD binding of FITC phosphopeptide, fluorescence polarization | Potency, µM, without a hit: max response, negative = inhibition, actives largely listed as inhibitors | 2.8% of 360,000 active | AID 720504; also: series mostly up to about 57 µM; % is scaled to controls: 0 for no effect and ±100 for the full control effect; nearly all actives have a fitted effect of over 65% in size
# Target sequence (P53350 whole entry, looked up, the tested form may be a part): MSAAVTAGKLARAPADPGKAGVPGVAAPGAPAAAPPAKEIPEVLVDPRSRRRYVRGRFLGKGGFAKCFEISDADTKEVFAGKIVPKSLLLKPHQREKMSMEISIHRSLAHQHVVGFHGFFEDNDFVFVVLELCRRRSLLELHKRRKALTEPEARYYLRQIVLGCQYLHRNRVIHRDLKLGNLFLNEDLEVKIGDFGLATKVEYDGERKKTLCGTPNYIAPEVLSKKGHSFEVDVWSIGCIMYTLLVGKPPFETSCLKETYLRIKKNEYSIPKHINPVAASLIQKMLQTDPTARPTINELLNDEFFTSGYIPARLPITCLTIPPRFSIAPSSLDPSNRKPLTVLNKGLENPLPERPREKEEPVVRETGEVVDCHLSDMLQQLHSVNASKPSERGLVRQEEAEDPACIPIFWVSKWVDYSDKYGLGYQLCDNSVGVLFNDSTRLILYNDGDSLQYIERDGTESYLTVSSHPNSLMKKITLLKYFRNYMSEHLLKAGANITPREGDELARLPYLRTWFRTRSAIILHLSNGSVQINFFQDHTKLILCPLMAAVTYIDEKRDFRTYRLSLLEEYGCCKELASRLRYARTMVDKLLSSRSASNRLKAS
# Numbers without * were called inactive; ? = inconclusive; . = no result shown; ! = not confirmed by another sample; [ ] = dose if it differs, or a comment. Calls follow the shape of the dose curve; as a rule, active = well fitted curve in the direction sought with a large enough effect; inconclusive = small, poorly fitted or top-dose-only effect, or another doubt; inactive = no such curve, though single readings can be large; an effect the other way counts as inactive or inconclusive. Potency is read from the fitted curve at half-maximal effect.
SMILES,VDR inhibitor,G9a inh,BAZ2B inh,JMJD2A Tudor inh,HP1b binding inh,PLK1 PBD inh
Cc1[nH]c2ccccc2c1C(=O)C(=O)N1CC=C(c2ccccc2)CC1,-7%,-49%,-31%,-26%,8%,-2%
COc1cc(C(=S)N2CCCC2)ccc1O,?,14µM*,-6%,-1%,-26%,27µM*
O=C(CSc1nnc(-c2ccncc2)n1-c1ccccc1)Nc1ccc(C(=O)O)cc1,13%,50µM*,4%,-9%,3%,-17%
O=C(Nc1ccccc1Cl)c1cc2c(-c3ccccc3)nn(-c3ccccc3)c2s1,-21%,13%[59 µM],1%,16%,55%,.
COc1cc2c(cc1OC)CN(Cc1cc(OC)c(O)c(OC)c1)CC2,16%,32µM*,-11%,-3%,57%,-10%
CCOc1cc(N2CCOCC2)c(OCC)cc1NC(=O)Cc1ccccc1OC,-7%,?,45µM*,?,?,1%
CCN(Cc1ccccc1)S(=O)(=O)c1ccc(C(=O)N(CCCN(C)C)c2nc3cc4c(cc3s2)OCCO4)cc1,1%,40µM*,35µM*,45µM*,?,-2%
COC(=O)C1C(=O)C2=C(CC1C)NC(=O)CC2c1cccc(C)c1 (stereo not drawn),-23%,0%,8%,-18%[11.4 µM],-10%,27µM*
COC(=O)c1c(C)[nH]c(C(=O)CSc2ccc(Cl)cc2)c1C,-7%,3%[59 µM],4%,-26%,52%,-25%
O=C(NNc1ccccc1)C(=O)NNS(=O)(=O)c1ccc([N+](=O)[O-])cc1,-5%,6.3µM*,-27%,3.2µM*,11%,-5%
O=C(CSc1ncnc2sccc12)NCc1ccc2c(c1)OCO2,-11%,-3%[12.7 µM],5%,-12%,32%,-5%
c1ccc2c(c1)OCC(c1nnc3sc(-c4ccc5c(c4)OCO5)nn13)O2 (stereo not drawn),?,5µM*,-4%,-29%,?,6.7µM*
CCOC(=O)c1noc2ncn(CC(=O)Nc3ccc(C)c(F)c3)c(=O)c12,13%,-1%[59 µM],-12%,-21%,20%[57 µM],.
COc1ccc(-c2csc3ncnc(Nc4cc(OC)cc(OC)c4)c23)cc1,4%,25%[59 µM],12%,-13%,48%,.
Cc1cc(OCCOCCNCc2ccccc2)ccc1C(C)C,3%,10µM*,?,20µM*,?,3%
COc1ccc(S(=O)(=O)NCc2nc(-c3ccccc3)no2)cc1,18%,-39%[59 µM],5%,-17%,9%,.
O=C(N/N=C/c1c[nH]c2ccccc12)c1[nH]c2ccc(Br)cc2c1-c1ccccc1,-16%,21%[59 µM],-28%,?,-7%,8.4µM*
O=c1[nH]c(=O)n(Cc2ccccc2)c2nc(-c3ccco3)cc(C(F)(F)F)c12,22%,-5%[59 µM],17%,-2%,31%,-11%
O=C(c1ccccc1)c1ccc2nc[nH]c2c1,2%,5%[59 µM],8%,-19%,21%,1%
O=C(Cc1cccc2ccccc12)Nc1nnc(-c2cccc([N+](=O)[O-])c2)s1,2%,?,-10%,-14%,26%,-7%
CCCCC(=O)Nc1ncc([N+](=O)[O-])s1,-4%,?,-38%,-15%,3%,-8%
O=[N+]([O-])c1ccccc1/C=N/N1CCN(c2ccccn2)CC1,-10%,?,13µM*,?,-11%,-10%
O=C(NCCCc1cnc[nH]1)NCCCN(Cc1ccc(Cl)cc1)c1ccc(Br)cn1,1%,.,.,45µM*,?,.
O=Cc1c(OCc2ccccc2)ccc2ccccc12,?,30%[59 µM],-12%,61%,43%,17µM*
CCC(C)(C)C(=O)Nc1ncc(S(=O)(=O)c2ccc([N+](=O)[O-])cc2)s1,4%,50µM*,?,-35%,-20%,-19%
SMILES,VDR inhibitor,G9a inh,BAZ2B inh,JMJD2A Tudor inh,HP1b binding inh,PLK1 PBD inh
C/C(=N/NC(=O)c1sc(=S)n(C)c1C)c1ccccc1,19%,18%,-5%,1%,38%,-2%
COc1cc(C(O)C(=O)O)ccc1O (stereo not drawn),-1%,11µM*!,-5%,1%,39%,2%
COc1ccc(N(Cc2ccccc2)S(=O)(=O)c2ccc(C)cc2)cc1,1%,38%,3%,-17%[11.4 µM],49%,-5%
O=C(NC(=S)Nc1ccccc1N1CCOCC1)c1ccco1,3%,50µM*,-9%,-17%,35%,-2%
CCN(CCCNC(=O)c1ccc(Sc2ccc(F)cc2)c(NC(C)=O)c1)c1ccccc1,15%,?,?,56µM*,-3%,.
Clc1ccc(-n2nnnc2-c2cnc3ccccc3c2-c2ccccc2)cc1,-10%,14µM*,-20%,-31%,5%,1%
O=C(/C=C\c1ccc(O)c(O)c1)O[C@@H](Cc1ccc(O)c(O)c1)C(=O)O,7%,.,.,.,.,.
COC(=O)C1SCC2C(=O)N(Cc3ccc(Cl)c(Cl)c3)CC(=O)N21 (stereo not drawn),?,-26%,-14%,?,10%,19µM*
O=C(Nc1ccc(OC(F)F)cc1)c1ncc(Cl)c(Cl)c1Cl,-12%,19%,2%,?,50%,-8%
CCC(=O)Nc1ccc(N2CCN(Cc3ccccc3)CC2)cc1,-9%,50µM*,-6%,-16%[11.4 µM],26%,-20%
CCCCN1C(=O)C(O)=C(C(C)=O)C1c1ccccc1[N+](=O)[O-] (stereo not drawn),-14%,?,?,-27%,42%,-21%
OCCCNc1cc(-c2ccccc2)nc2cc(-c3ccc(F)cc3)nn12,19%,-2%,3%,25%,81%,-13%
COc1ccc(Cc2nn3c(-c4cc(OC)c(OC)c(OC)c4)nnc3s2)cc1,-21%,?,-7%,79µM*,?,24µM*
COc1ccc(NCc2ccccc2[N+](=O)[O-])cc1OC,?,11µM*,50µM*,50µM*,?,-11%
O=C(NNc1cccc(Cl)c1)c1cccnc1Oc1ccccc1,-9%,16µM*,-5%,5%,36%,1%
CCN1CCN(c2nc3c(C)cccn3c(=O)c2/C=C(\C#N)S(=O)(=O)c2ccc(C)cc2)CC1,-5%,50µM*,?,?,13%,-11%
CC(=O)N1CCN(c2ccc(NC(=O)c3ccccc3Cl)cc2)CC1,-13%,.,-1%,?,7%,21µM*
CCOc1ccc(Cl)cc1/C=N/NC(=O)c1ccccc1,1%,20%[59 µM],18%,-2%,14%,-6%
CCOC(=O)c1ccc(N2C(=O)CC(Sc3nc(C)cc(C)n3)C2=O)cc1 (stereo not drawn),-5%,-11%[59 µM],-8%,12%,56%,-5%

# Bioassay records deposited in PubChem by National Center for Advancing Translational Sciences (NCATS).
